GIRK2 activator = activators of NPY4-receptor-primed GIRK2 channels, summary, cell-based, HEK293, thallium flux. G protein-activated inward rectifier potassium channel 2 (Homo sapiens), P48051. HEK293 GIRK2/NPY4 cells, thallium flux fluorescence. activation (% efficacy), % for hits at 37.5 µM. 34,000 tested, under 10 active. AID 1259324, 2017;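 active = primary screen hit, no activity in plain HEK293 cells, and in GIRK2-only cells above 5% efficacy rising with concentration; inactive = the rest, including fluorescent compounds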;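 also: efficacy is normalized control-subtracted fluorescence 15 s after thallium addition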
GluA2 TARP mod = modulators of GluA2-stargazin AMPA receptor complexes, primary screen, cell-based, membrane potential dye; Voltage-dependent calcium channel gamma-2 subunit (Mus musculus) + Glutamate receptor 2 …; HEK293 GluA2+stargazin, membrane potential dye (FDSS), glutamate EC50; hits were called plate by plate, in both directions; calls only at 30 µM; hit rate 3.5% among 40,000; AID 1259245, 2017;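 active = any of four per-well response measures lying three or more SD from its plate-wide compound average, in either direction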
Target sequence (O88602 whole entry, looked up): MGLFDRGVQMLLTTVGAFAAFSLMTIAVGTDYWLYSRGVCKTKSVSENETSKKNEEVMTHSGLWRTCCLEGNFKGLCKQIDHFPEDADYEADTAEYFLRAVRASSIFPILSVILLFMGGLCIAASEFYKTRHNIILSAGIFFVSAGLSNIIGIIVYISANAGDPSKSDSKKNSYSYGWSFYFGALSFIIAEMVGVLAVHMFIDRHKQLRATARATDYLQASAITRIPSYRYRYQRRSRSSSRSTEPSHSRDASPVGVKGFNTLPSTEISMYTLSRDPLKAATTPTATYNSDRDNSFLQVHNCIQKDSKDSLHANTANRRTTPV
Target sequence (P19491 whole entry, looked up): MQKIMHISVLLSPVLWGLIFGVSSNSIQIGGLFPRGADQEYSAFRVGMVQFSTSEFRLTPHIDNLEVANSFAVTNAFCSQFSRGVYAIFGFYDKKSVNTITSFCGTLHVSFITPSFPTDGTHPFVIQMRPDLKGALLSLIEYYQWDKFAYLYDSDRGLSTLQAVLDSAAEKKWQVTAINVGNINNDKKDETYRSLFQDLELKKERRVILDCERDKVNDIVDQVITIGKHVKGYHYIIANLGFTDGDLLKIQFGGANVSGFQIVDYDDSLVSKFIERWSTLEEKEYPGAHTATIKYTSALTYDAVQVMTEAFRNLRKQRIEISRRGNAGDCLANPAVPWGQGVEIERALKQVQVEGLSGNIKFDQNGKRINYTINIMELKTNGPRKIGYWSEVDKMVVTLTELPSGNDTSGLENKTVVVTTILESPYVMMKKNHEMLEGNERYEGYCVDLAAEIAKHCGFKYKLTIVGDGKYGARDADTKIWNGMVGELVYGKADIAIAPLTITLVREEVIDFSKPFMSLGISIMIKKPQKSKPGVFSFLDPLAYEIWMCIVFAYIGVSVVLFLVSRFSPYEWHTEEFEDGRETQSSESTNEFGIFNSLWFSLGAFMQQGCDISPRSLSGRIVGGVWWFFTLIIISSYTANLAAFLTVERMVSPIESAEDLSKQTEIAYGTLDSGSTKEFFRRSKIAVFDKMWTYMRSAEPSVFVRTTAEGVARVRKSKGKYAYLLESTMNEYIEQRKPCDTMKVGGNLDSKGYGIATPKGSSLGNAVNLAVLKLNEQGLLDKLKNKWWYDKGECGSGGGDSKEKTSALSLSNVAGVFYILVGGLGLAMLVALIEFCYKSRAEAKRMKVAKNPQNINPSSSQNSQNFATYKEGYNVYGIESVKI
* marks the source's active call; other numbers are inactive results; i = inactive; nt = not tested or not shown; + = active, no number; ! = a repeat was not active. The full list was thinned out, with hits kept by preference.

SMILES	GIRK2 activator	GluA2 TARP mod
COc1ccc(C(=O)Nc2nnc(-c3ccc(SC)cc3)o2)cc1OC	i	i
COc1ccc(-c2csc(CN3CCN(C(=O)c4ccc(F)cc4F)CC3)n2)cc1	nt	i
COc1cccc2sc(NC(=O)c3cc(C)n(C)n3)nc12	i	+
Cc1ccc(CN2C(=O)NC3(CCN(C(=O)Nc4ccc(Cl)cc4)CC3)C2=O)cc1	i	nt
CCC(Oc1ccccc1)C(=O)Nc1cc(Cl)c(OC)cc1OC (stereo not given)	nt	i
COc1ccc(S(=O)(=O)/N=C2/C=C(Nc3ccc(C)cc3)C(=O)c3ccccc32)cc1	nt	+
O=C(c1ccc(C(F)(F)F)cc1)N1CCN(c2ncnc3c2nnn3-c2ccccc2)CC1	nt	i
Cc1ccnc(Nc2ccc(NCCNC(=O)Cn3cnc4ccccc43)nn2)c1	i	nt
O=C(NCCc1cccs1)c1nnn(-c2ccccc2Cl)c1-c1ccncc1	i	+
CCOc1cn2c(cc1=O)C(=O)N(CCNC(=O)c1ccccc1SCC)CC2	i	i
O=C(CCS(=O)(=O)c1ccccc1)Nc1ccc2ncsc2c1	i	i
CCCCCNC(=O)CCCOc1ccc(C)cc1C	i	+
Cc1cccc(CS(=O)(=O)NCC2CCN(C)CC2)c1	i	i
CC1CN(CC(O)COc2cccc3ccccc23)CC(C)O1 (stereo not given)	nt	i
Cn1c(=O)c2c(SCCN3CCCC3)ccnc2n(C)c1=O	i	+
Cc1ccc(S(=O)(=O)N2CCN(c3ccc(C)c(Cl)c3)CC2)cc1	nt	i
CC1CCCCN1c1nc2c(S(=O)(=O)c3ccccc3)nnn2c2ccc(Cl)cc12 (stereo not given)	i	+
Cc1cc(=O)[nH]c(-n2nc(C3CC3)cc2NC(=O)c2cc(Cl)ccc2Cl)n1	i	i
O=C(c1cccs1)N1CCC(c2nnc(-c3ccc(F)cc3)o2)CC1	i	i
Cc1ccc(OCC(=O)NCCS(=O)(=O)N2CCN(c3ccccn3)CC2)cc1	i	nt
COc1ccc2nc(-c3ccc(C)c(NC(=O)c4ccc5ccccc5c4)c3)cn2n1	i	nt
CC(C)(C)N1CC(c2nc3ccccc3n2Cc2c(F)cccc2Cl)CC1=O (stereo not given)	nt	+
CC(=O)c1cccc(NS(=O)(=O)CCOc2ccc(F)cc2)c1	i	i
COc1ccc(S(=O)(=O)N(C)C2CCCCC2)cc1C(C)(C)C	nt	i
COc1cccc2cc(C(=O)N3CCC4(CC3)OCCN4S(=O)(=O)c3cccs3)c(=O)oc12	i	i
SMILES	GIRK2 activator	GluA2 TARP mod
Cc1cc(C(=O)Nc2sc3c(c2C#N)CCN(Cc2ccccc2)C3)on1	i	nt
CCN1CCN(c2nc3c(c(=O)n(C)c(=O)n3C)n2CCCOc2ccccc2)CC1	nt	+
COc1cccc(-c2cc3ccc(OC(C)=O)cc3oc2=O)c1	i	i
COc1ccc2nc(-c3cccc(NS(=O)(=O)c4ccccc4)c3)cn2n1	i	nt
COC(=O)c1sccc1NC(=O)CN1CCCN(Cc2ccccc2)S1(=O)=O	nt	i
Cc1cccc(N2CCN(S(=O)(=O)CCNC(=O)c3cc4ccccc4o3)CC2)c1	i	i
CCc1ccc(NC(=O)C(=O)Nc2ccc([N+](=O)[O-])cc2)cc1	nt	i
CCN(C(=O)Cn1cnc2c(-c3ccccc3)csc2c1=O)c1ccccc1	i	+
COc1ccc(C2(CNC(=O)c3ccc(Cl)c(Cl)c3)CCOCC2)cc1	nt	+
Cc1csc(NC(=O)Cn2nc(-n3nc(C)cc3C)ccc2=O)n1	i	i
Cc1ccc(=O)n(CCNC(=O)c2cncc(Br)c2)n1	i	nt
Cc1cc(C)c2c(n1)nn1c(NCCN(C)C)cc(C)nc21	i	+
COc1nc2ccccc2nc1N1CCC(C(=O)Nc2ccccc2)CC1	i	i
CCOC(=O)c1ccc2c(c1)sc(=NC(=O)c1ccn(CC)n1)n2CCSC	i	nt
Cc1ccc(Nc2cc(N3CCN(C(=O)c4ncccn4)CC3)nc(C)n2)cc1	i	+
O=C(CSc1nc(=O)n(CC2CCCO2)c2c1CCCC2)Nc1ccc(F)cc1F (stereo not given)	i	+
Cc1nnc(-c2cn(CC(=O)NC(C)(C)C)c3ccccc23)o1	i	i
O=C(NCC(c1cccs1)N1CCOCC1)C1CCCCC1 (stereo not given)	i	+
Cc1ccc([N+](=O)[O-])cc1NC(=O)c1ccc(=O)n(Cc2cccc(C(F)(F)F)c2)c1	i	i
O=C(Nc1ccc2ncsc2c1)c1ccc(S(=O)(=O)N2CCOCC2)cc1	i	i
COc1ccc(C(=O)NCC2(c3cccs3)CCCC2)cc1OC	i	nt
C=CCn1c(SCC(=O)NCc2ccco2)nc2scc(-c3ccccc3Cl)c2c1=O	i	+
COc1ccc(N2C(=O)C3N=NN(CC(=O)Nc4cccc(Cl)c4C)C3C2=O)cc1OC (stereo not given)	nt	i
O=C(CCc1ccccc1)Nc1ccc(N2CCCCS2(=O)=O)cc1	nt	i
CCC(C)(C(=O)NC1CCCCC1)N(Cc1ccco1)C(=O)c1ccc(=O)[nH]c1 (stereo not given)	i	i
SMILES	GIRK2 activator	GluA2 TARP mod
Cc1ccc(S(=O)(=O)NCCOc2ccc(-c3ccc(F)cc3)nn2)cc1C	i	+
Cc1cc(C)n(-c2nc3c(c(=O)n2CC(=O)NCc2ccco2)CCCC3)n1	i	+
Cn1c(C(F)(F)F)nn(CCNC(=O)C2(c3ccc(Cl)cc3)CCCC2)c1=O	i	i
O=C(NC(c1ccccc1)c1ccccc1)c1ccc(S(=O)(=O)NCc2ccco2)o1	i	+
COc1cc([N+](=O)[O-])cc2sc(NC(=O)c3ccc(S(=O)(=O)N(C)C4CCCC4)cc3)nc12	nt	+
Cc1nnc2ccc(N3CCN(S(=O)(=O)c4ccccc4C(F)(F)F)CC3)nn12	i	i
CCOc1ccc(-n2nnnc2SC(C)C(=O)Nc2ccccc2C#N)cc1 (stereo not given)	nt	+
COC(=O)Cc1c(C)c2ccc(OCC(=O)c3ccc(F)cc3)cc2oc1=O	nt	+
Cc1cc([N+](=O)[O-])ccc1NC(=O)C(=O)N1CCN(c2ccccc2)CC1	nt	i
COc1ccc(-c2noc(C3CC(=O)N(c4cc(C)ccc4C)C3)n2)cc1 (stereo not given)	i	i
Cc1cccc(C(=O)N2CCC3(CC2)CC(=O)c2ccccc2O3)c1	nt	+
CCOc1ccc(-c2nnc(NC(=O)CC)o2)cc1OCC	i	+
O=C(c1ccccc1Cl)N1CCN(c2ccc(Nc3ccccn3)nn2)CC1	i	i
O=C(Nc1ccc2c(c1)CN(C(=O)c1cccs1)CC2)c1ccc2nsnc2c1	i	i
CC(C)(C)N1CC(c2nc3ccccc3n2CCOc2ccccc2)CC1=O (stereo not given)	nt	i
CCCOC(=O)c1cc2cc(Br)cc(OC)c2oc1=O	i	+
Cc1ccc(C(=O)Nc2ccc(SCCN3CCOCC3)nn2)cc1	i	i
C=CCN1CC(c2nc3ccccc3n2Cc2c(C)c(C)cc(C)c2C)CC1=O (stereo not given)	nt	+
O=C(Cn1nc(-n2cccn2)ccc1=O)Nc1nc2c(s1)CCCC2	i	i
